Experimental findings from PubChem BioAssay (NCATS) are described below.

Molecules are shown by their SMILES. Inconclusive results are not listed. Active and inactive are the calls of the source. Unless noted, calls follow the shape of the dose curve; as a rule, active = well fitted curve in the direction sought with a large enough effect; inconclusive = small, poorly fitted or top-dose-only effect, or another doubt; inactive = no such curve, though single readings can be large; an effect the other way counts as inactive or inconclusive.

Experiment [1] is described as follows: Cell Viability - Hek293 (AID 427;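 active = compounds whose dose-response curve shows a full or clear partial loss of cell viability, called from curve shape rather than a numeric limit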;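 also: potency is read from the fitted curve at half-maximal effect; cells exposed to compound for 40 hours at 37 °C before reading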). The note with it: qHTS. In short, it runs like this:
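Luminescent ATP read-out (CellTiter-Glo, 20 min RT) after 40 hr compound exposure at 37 °C in complete medium. Signal normalized to DMSO (basal) and 100 uM tamoxifen (100% inhibition); concentration-response fitted with the standard Hill equation to give AC50.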
On the technique in general: In qHTS, concentration-response curves come from the screen itself.

Experiment [2] can be described thus: Cell Viability - N2a (AID 540).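 Also: cells exposed to compound for 40 h at 37 °C; plate controls were DMSO alone for no effect and tamoxifen control for full effect; nearly all actives have a fitted effect of over 45% in size.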 The note with it: N2a mouse neuroblastoma cell viability; activity change, negative = cytotoxicity: at 92.2 µM (top of the series). The essentials:
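In this qHTS cytotoxicity screen, ATP-dependent luciferase luminescence reports viable N2a cells after a 40 hr compound exposure in complete culture medium. Potencies are AC50 values from standard Hill equation fits.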

The nature of experiment [3]: Cellular Toxicity (caspase-3) SHSY5Y (AID 657). Conditions: SH-SY5Y caspase-3 activation, DMSO zero, 10 µM staurosporine = 100%; series mostly up to 91.7 µM. In short, it runs like this: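 qHTS, SH-SY5Y, 1500 cells/well, 5 h pre-incubation 37 °C; compound 16 h 37 °C; Caspase-Glo 3/7 1 h RT; luminescence. Norm.: DMSO = 0, 10 uM staurosporine = 100%. Hill fit → AC50.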

Experiment [4] in a line: Cellular Toxicity (caspase-3) Mesangial (AID 660).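 Also: combined caspase 3 and 7 activity read by Caspase-Glo luminescence; cells exposed to compound for 16 h before the caspase read.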 The note with it: mesangial cells, normalized: DMSO 0%, 100 µM tamoxifen 100%; series mostly up to 91.7 µM. In short, it runs like this:
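AC50 values come from Hill-equation fits of caspase 3/7 activation, measured as Caspase-Glo luminescence in human glomerular mesangial cells exposed to compound for 16 h at 37 °C; 100% set by 100 uM tamoxifen.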

Experiment [5] can be described thus: Cellular Toxicity (caspase-3) SK-N-SH (AID 661). The note with it: SK-N-SH caspase-3 activation, qHTS; series mostly up to 91.7 µM. In short, it runs like this: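 Apoptosis readout in SK-N-SH neuroblastoma: Caspase-Glo 3/7 luminescence following 16 hr treatment in complete culture medium. Normalization used DMSO and 10 uM staurosporine controls.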
Experiment [6] in a line: Cellular Toxicity (caspase-3) Renal Proximal Tubule (AID 667).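 Also: cells exposed to compound for 16 hours at 37 °C before detection.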 Conditions: renal proximal tubule cells; series mostly up to 91.7 µM. The essentials:
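AC50 derived by standard Hill fit of concentration-response data, normalized between DMSO basal and 10 uM staurosporine as 100% stimulation. Cells: primary rat kidney proximal tubule, 16 h treatment at 37 °C.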

The nature of experiment [7]: Cell Viability - LYMP1-003 - Assay at 24 hr (AID 963).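 Also: plate controls were DMSO only for no effect and tetraoctylammonium bromide positive control for full effect.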 The note with it: LYMP1-003 lymphoblastoid cell viability; series mostly up to 92.2 µM. In short, it runs like this: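 The lymphoblastoid line was treated with titrated compounds for 24 hours, and viable cell number estimated from luciferase-based ATP luminescence.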
The nature of experiment [8]: Cell Viability - LYMP2-003 (AID 965).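 Also: cells exposed to compounds for 24 h before reading; 0% = DMSO only and full effect = 92 µM tetraoctylammonium bromide; nearly all actives have a fitted effect of over 50% in size.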 Conditions: LYMP2-003 lymphoblastoid cell viability; series mostly up to 92.2 µM. In short, it runs like this:
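Seed 2500 lymphoblastoid cells/well; incubate 5 hr, 37 C; add compounds; incubate 24 hr, 37 C; add CellTiter-Glo, 30 min RT; read luminescence. AC50 from Hill fit.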

A short description of experiment [9]: Cell Viability - LYMP2-005 (AID 967).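 Also: cells exposed to compound for 24 h at 37 °C; plate controls were DMSO only for no effect and 92 µM tetraoctylammonium bromide control for full effect.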 Conditions: LYMP2-005 lymphoblastoid cell viability; series mostly up to 92.2 µM. The essentials:
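Acute cytotoxicity is scored as a concentration-dependent drop in intracellular ATP in human lymphoblastoid LYMP2-005 cells after 24 h compound treatment. ATP is quantified by luciferase luminescence, and AC50 is derived by Hill-equation modelling.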

A short description of experiment [10]: Cell Viability - LYMP2-017 (AID 972).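 Also: cells exposed to compound for 24 hours at 37 °C; nearly all actives have a fitted effect of over 55% in size.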 Also: potency is read from the fitted curve at half-maximal effect. As to activity change, negative = cytotoxicity: % is scaled to controls: 0 for no effect and ±100 for the full control effect. The note with it: LYMP2-017 lymphoblastoid cell viability; series mostly up to 92.2 µM. The essentials:
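In this qHTS format, lymphoblastoid cells in complete medium receive test compound for a day at 37 C before ATP content is quantified by luciferase luminescence. Reported AC50 figures come from standard Hill-equation curve fitting.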

The nature of experiment [11]: Cell Viability - LYMP2-016 (AID 984).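 Also: cells exposed to compound for 24 hours at 37 °C; % is scaled to controls: 0 for no effect and ±100 for the full control effect; nearly all actives have a fitted effect of over 55% in size.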 The note with it: LYMP2-016 lymphoblastoid cell viability, qHTS; series mostly up to 92.2 µM. The essentials: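 Cells were seeded at 2500 per well and rested 5 hr before a 24 hr compound exposure at 37 C. Viability was then gauged as cellular ATP by luciferase luminescence, with AC50 values fitted to the Hill equation.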
The nature of experiment [12]: qHTS assay for small molecule agonists of retinoid X receptor alpha signaling (AID 588544). Conditions: HEK293T RXRa-UAS-bla, beta-lactamase reporter, 18 h; 530 nm emission.
Experiment [13] in a line: qHTS assay for small molecule agonists of the antioxidant response element (ARE) signaling pathway measured by Nrf2-dependant transcriptional activity - cell viability counter screen (AID 720653; active = well fitted curve in the direction sought with a large enough effect in the repeat runs; an effect the other way counts as inactive or inconclusive; also: % is scaled to controls: 0 for no effect and ±100 for the full control effect). Conditions: ARE-bla HepG2 viability, CellTiter-Glo ATP luminescence, 16 h; stronger effect = lower value. The essentials:
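ARE-bla HepG2 cells treated with compounds for 16 h at 37C; this counter screen measures viability as intracellular ATP by CellTiter-Glo luminescence after 30 min at room temperature.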

The nature of experiment [14]: Cell Viability - H-4-II-E (AID 543).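 Also: cells exposed to compound for 40 hours; % is scaled to controls: 0 for no effect and ±100 for the full control effect; nearly all actives have a fitted effect of over 35% in size.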 Conditions: H-4-II-E rat hepatoma viability; series mostly up to 92.2 µM. The essentials:
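AC50 from Hill-modelled qHTS concentration-response curves. H-4-II-E rat hepatoma cells in complete medium, 40 hr exposure at 37 °C, viability by CellTiter-Glo ATP luminescence.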

Experiment [15] can be described thus: Cell Viability - LYMP2-013 (AID 970).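 Also: cells exposed to compound for 24 h at 37 °C; 0% = DMSO only and full inhibition = tetraoctylammonium bromide control; nearly all actives have a fitted effect of over 55% in size.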 The note with it: LYMP2-013 lymphoblastoid cells viability; series mostly up to 92.2 µM. The essentials:
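In complete culture medium, human lymphoblastoid cells were dosed for 24 hr at 37 C, with tetraoctylammonium bromide (6.4pM to 92 uM) as positive control. Viability reflects luciferase-based ATP signal; AC50 derived from concentration-response curves.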

Experiment [16] is described as follows: Cell Viability - LYMP2-023 (AID 975).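 Also: cellular ATP measured by luciferase luminescence as viability proxy; cells exposed to compound for 24 hours at 37 °C; plate controls were DMSO only for no effect and 92 µM tetraoctylammonium bromide control for full effect; nearly all actives have a fitted effect of over 55% in size.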 Conditions: LYMP2-023 lymphoblastoid cell viability; series mostly up to 92.2 µM. The essentials: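 In this qHTS, ATP-based luciferase luminescence (CellTiter-Glo) is quantified in human lymphoblastoid cells after 24 hr compound treatment at 37 C; tetraoctylammonium bromide serves as positive control. Concentration-response curves are Hill-fitted to give AC50.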

The target of experiment [17] is Vitamin D3 receptor (Homo sapiens) (UniProt P11473). Nature of the experiment: qHTS assay for small molecule antagonists of vitamin D receptor signaling (AID 588541; calls by dose curve;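 also: receptor activated by calcitriol during compound treatment; % is scaled to controls: 0 for no effect and ±100 for the full control effect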). Conditions: HEK293T VDR-UAS-bla, beta-lactamase ratio, antagonist mode; series mostly up to 76.7 µM. The essentials: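 VDR-UAS-bla HEK293T cells in 2% charcoal-stripped FBS were stimulated with 1-alpha,25-dihydroxyvitamin D3 (3 nM final) plus compound for 16 h at 37 C. The beta-lactamase CCF4 readout was normalized to 50 nM agonist and DMSO, and Hill fits gave IC50.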

Experiment [18] in a line: qHTS assay for small molecule activators of the p53 signaling pathway (AID 651743; active = well fitted activation curve with a large enough effect in the signal ratio, not every such curve was filed as active; the % refers to the signal ratio; also: % of control where 0% means no effect). Conditions: HCT-116 p53RE-bla, beta-lactamase FRET ratio, 16 h; activation: stronger effect = higher value. In short, it runs like this: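 Reporter: beta-lactamase driven by p53 response elements, stably integrated in HCT-116 cells. Cells seeded at 4,000/well, 5 h preincubation, compound (DMSO) 16 h at 37 C; B/G FRET substrate 2 h RT; fluorescence intensity read.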

Experiment [19] can be described thus: qHTS assay for cell viability of HEK293 cells (AID 743288). Also: % is scaled to controls: 0 for no effect and ±100 for the full control effect; nearly all actives have a fitted effect of over 50% in size. The note with it: ATP luminescence (CellTiter-Glo), 18 h, stronger effect = lower value. The essentials: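 Viable-cell counts were inferred from luciferase-based ATP content in HEK293 cells seeded at 2,000/well, pre-incubated ≥5 h, then dosed with DMSO-solubilised compounds for 18 h at 37 C.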
Experiment [20] is described as follows: Cell Viability - LYMP2-009 (AID 968). Conditions: LYMP2-009 lymphoblastoid cell viability; series mostly up to 92.2 µM.

Vitamin D3 receptor (Homo sapiens), sequence (P11473 whole entry, looked up): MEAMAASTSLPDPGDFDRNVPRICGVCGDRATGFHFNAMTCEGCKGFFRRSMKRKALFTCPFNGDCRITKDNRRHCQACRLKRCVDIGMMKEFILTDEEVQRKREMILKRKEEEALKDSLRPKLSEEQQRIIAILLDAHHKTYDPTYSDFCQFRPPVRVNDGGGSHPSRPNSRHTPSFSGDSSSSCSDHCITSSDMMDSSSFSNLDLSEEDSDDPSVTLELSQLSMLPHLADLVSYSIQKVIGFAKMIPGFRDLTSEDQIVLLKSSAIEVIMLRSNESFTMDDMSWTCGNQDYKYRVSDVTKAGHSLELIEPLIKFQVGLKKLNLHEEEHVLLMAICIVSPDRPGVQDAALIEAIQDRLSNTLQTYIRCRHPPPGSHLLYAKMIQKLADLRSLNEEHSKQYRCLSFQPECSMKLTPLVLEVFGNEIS

As to `N#CC(Br)Br`, the values for the Potency in experiment [1] and in experiment [10] were > 92 µM (inactive) and 39.8 µM (active), respectively. In addition, the Potency result in [2], in experiment [5], in [8], in experiment [9] and in [11] was “inactive” in each case. The molecule was classed as inactive in experiment [3], in experiment [4], in experiment [6] and in [7]. The max response in experiment [12] is 0.349%; in [13], -8.42% (inactive).
For the molecule `CC(C)(COCC1CO1)COCC1CO1` (stereo not given), the Potency in experiment [1] is > 92 µM (inactive). Also, the Potency entry in [2], in [14], in experiment [5], in experiment [8], in experiment [9] and in experiment [15] was “inactive” throughout. Besides, the Potency result in [10], in [16] and in [11] was “inactive” in each case. The result in experiment [3], in experiment [4], in experiment [6], in experiment [7] and in [17] was inactive. For the same molecule, the activation in experiment [18] was 6.6% (inactive). Moreover, the values for the max response in [13] and in [19] were 1.11% (inactive) and -5.18% (inactive), respectively.
With `COc1c(C(C)(C)C)cc([N+](=O)[O-])c(C)c1[N+](=O)[O-]`, the Potency in [1] was > 92 µM (inactive). Further, the Potency entry in experiment [2], in [14], in experiment [5], in [8], in experiment [9] and in [20] was “inactive” each time. Further, the Potency entry in experiment [15], in experiment [10], in [16] and in [11] was “inactive” throughout. The outcome in [4], in experiment [6], in experiment [7] and in experiment [17] was inactive. For the same molecule, the max response in [12] was -3.49%; in experiment [13] it was 4.77% (inactive). For the same molecule, the activation in experiment [18] was -1.58% (inactive).
For `CN(C)c1ccc(N(C)C)cc1`, in experiment [1], the Potency is > 92 µM (inactive). For the same molecule, the molecule was classed as inactive in experiment [3], in experiment [6] and in experiment [7]. Besides, the Potency result in [5] and in experiment [16] was “inactive” each time. Further, the max response in experiment [12] is -11.6%; in [13], -11.4% (inactive); in experiment [19] it was -3.92% (inactive). The activation in [18] was 1.85% (inactive).
Consider `Nc1c(Br)cc([N+](=O)[O-])cc1[N+](=O)[O-]`, for which, in experiment [1], the Potency was > 92 µM (inactive). The molecule was classed as inactive in experiment [3], in [4], in experiment [6], in experiment [7] and in experiment [17]. For the same molecule, the Potency entry in experiment [5], in experiment [8], in experiment [9], in experiment [20], in experiment [15] and in experiment [10] was “inactive” each time. The Potency entry in [16] and in experiment [11] was “inactive” each time. Further, the max response in experiment [12] was -9.23%; in experiment [13] it was 13.3% (inactive); in [19], -10.1% (inactive). Further, the activation in experiment [18] was -4.7% (inactive).
`Nc1ccc(Cc2ccc(N)c(Cl)c2)cc1Cl`: the Potency in experiment [1] was > 92 µM (inactive). Besides, the call in experiment [4], in [6] and in [17] was inactive. The Potency entry in experiment [5], in experiment [8], in experiment [9], in experiment [20], in [15] and in experiment [10] was “inactive” in each case. Further, in experiment [11], the Potency result was “inactive”. Further, the activation in [18] is -1.58% (inactive). Also, the max response in experiment [13] was -8.13% (inactive); in experiment [19] it was -12.3% (inactive).
For the molecule `CCCC[N+](=O)[O-]`, the Potency in experiment [1] was > 92 µM (inactive). Further, the Potency result in experiment [2], in experiment [14], in experiment [5], in experiment [9], in [20] and in [10] was “inactive” throughout. For the same molecule, the Potency result in experiment [16] and in experiment [11] was “inactive” each time. The result in experiment [3], in [4], in [6], in experiment [7] and in experiment [17] was inactive. In addition, the max response is -5.28% in experiment [12], -1.65% (inactive) in experiment [13] and -6.09% (inactive) in experiment [19].
For the molecule `COC(C)(C)C`, the Potency in [1] is > 92 µM (inactive). The Potency entry in experiment [2], in experiment [14], in [5], in experiment [9], in experiment [20] and in experiment [15] was “inactive” throughout. In addition, the Potency entry in experiment [10], in experiment [16] and in experiment [11] was “inactive” each time. In addition, the molecule was classed as inactive in experiment [3], in [7] and in [17]. The max response was 9.16% in [12], 4.13% (inactive) in experiment [13] and -5.4% (inactive) in experiment [19]. Also, in experiment [18], the activation is -2.31% (inactive).
